Screening results as filed in PubChem.
USP17 inh – human USP17-like deubiquitinase inhibition; A8MUK1; purified USP17, Ub-rhodamine cleavage fluorescence, 3 h; inhibition, % at 50 µM; hit rate 6.5% among 47,000; AID 1645855
USP10 inh – human USP10 deubiquitinase inhibition; Q14694; AID 1645856; purified USP10, Ub-rhodamine fluorescence, 60 min; hit rate 1.1% among 47,000; inhibition, % at 20 µM
Target sequence (Q14694 whole entry, looked up): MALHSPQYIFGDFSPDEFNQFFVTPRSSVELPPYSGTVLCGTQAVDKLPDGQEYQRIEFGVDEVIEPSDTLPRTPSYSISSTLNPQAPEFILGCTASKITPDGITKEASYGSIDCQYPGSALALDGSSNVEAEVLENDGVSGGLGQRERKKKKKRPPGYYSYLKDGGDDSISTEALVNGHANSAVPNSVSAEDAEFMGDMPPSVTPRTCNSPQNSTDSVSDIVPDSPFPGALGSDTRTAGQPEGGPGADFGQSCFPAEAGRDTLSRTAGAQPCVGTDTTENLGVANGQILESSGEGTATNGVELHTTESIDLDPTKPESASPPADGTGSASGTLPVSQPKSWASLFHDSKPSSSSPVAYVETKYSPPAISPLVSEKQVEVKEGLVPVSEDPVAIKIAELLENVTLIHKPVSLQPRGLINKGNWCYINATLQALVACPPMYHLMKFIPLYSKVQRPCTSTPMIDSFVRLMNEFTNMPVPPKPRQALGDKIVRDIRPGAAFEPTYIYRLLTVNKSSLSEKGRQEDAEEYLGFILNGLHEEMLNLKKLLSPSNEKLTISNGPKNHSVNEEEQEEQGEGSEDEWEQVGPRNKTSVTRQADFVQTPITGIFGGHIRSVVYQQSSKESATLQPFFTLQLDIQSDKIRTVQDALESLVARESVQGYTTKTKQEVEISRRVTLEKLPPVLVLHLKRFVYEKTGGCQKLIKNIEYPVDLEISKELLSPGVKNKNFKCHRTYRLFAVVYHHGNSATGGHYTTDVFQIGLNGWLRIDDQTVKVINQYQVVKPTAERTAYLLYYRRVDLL
USP8 block – human USP8 deubiquitinase inhibition | purified USP8, Ub-rhodamine cleavage fluorescence, 30 min | inhibition, % at 20 µM | hit rate 4.2% among 47,000 | P40818
USP28 block – inhibitors of human USP28 deubiquitinase | inhibition, % at 25 µM | AID 1645857 | hit rate 3% among 47,000 | purified USP28, Ub-rhodamine cleavage fluorescence, 30 min | Q96RU2
USP30 block – human USP30 deubiquitinase inhibition. hit rate 5.3% among 47,000. inhibition, % at 25 µM. AID 1645860. Q70CQ3. purified USP30, Ub-rhodamine cleavage fluorescence
Of the large screens only hits and unclear results are named; the others gave an inactive call. In the library only some 14% were active in any assay of this set; here they are far more common. Cut-off read from the data, not from the text of the source: active = inhibition above about 30%; inactive = the rest.

CCn1c(CCNC(=O)c2ccc(Cl)cc2)nc2cccnc21	none
CCC(C)NC(=O)[C@H](C)NC(=O)N1CCn2c1nc1ccccc12 (some centres not stated)	none
CCn1c(COc2ccccc2OC)nnc1SCc1ccccc1	none
O=C(NCc1ccc(-c2nc3cnccc3o2)cc1)c1ccccc1Cl	USP17 inh 38
CS(=O)(=O)Nc1ccc2c(c1)nc1n2CCN(C2CCCC2)C1	none
Cc1ccc(CN2C[C@H]3C[C@H](C(=O)NCC4CC4)[C@@H](C2)O3)o1	none
c1cc(N2CCOCC2)ccc1-c1csc(-c2ccc3c(c2)OCCO3)n1	USP17 inh 40
CCCCc1nc2sc3c(NCCCO)ncnc3c2c2c1COC(C)(C)C2	USP17 inh 46
CCOC(=O)c1ccc(NC(=O)Cn2c(=O)n(CC(=O)NCCc3ccc(OC)c(OC)c3)c(=O)c3sccc32)cc1	USP30 block 66
CC(C)c1cc(NCc2ccco2)n2nc(-c3cccnc3)nc2n1	USP17 inh 31.3, USP30 block 36.6
COc1cccc(CNc2cc(C(C)C)nc3nc(-c4cccnc4)nn23)c1	USP17 inh 35.3
Cc1ccc(NC(=O)Cn2c(C)cc(-c3nnc(C4CC4)o3)c2C)cc1	none
O=C(/C=C/c1ccco1)Nc1nc2n(n1)C(c1ccccc1)CC(=O)N2 (configuration not stated)	none
Cc1cc(C)c2cc(CN(C(=O)Nc3ccc(F)cc3)C3CCCC3)c(=O)[nH]c2c1	none
Cc1ccc(Nc2nccc(C3CCCN(C(=O)c4ccc(=O)n(C)c4)C3)n2)nc1 (configuration not stated)	none
CCCc1nc2sc3c(NCCN4CCOCC4)ncnc3c2c2c1CCC2	USP28 block 80
Cc1cc(O)cc2c1C(=O)c1c(O)ccc(O)c1C2=O	none
COc1cccc(NC(=O)C(Sc2nnc(-c3ccccc3OC)n2C)c2ccccc2)c1 (configuration not stated)	none
O=C(Cn1c(=O)[nH]c2ccccc2c1=O)N1CCN(c2ccc(Cl)cc2)CC1	none
Cn1c(=O)/c(=C/c2ccccc2)[nH]c(=O)/c1=C/c1ccccc1	USP17 inh 56
CCn1c(=O)c(C(=O)NCc2cccc(Cl)c2)nc2cccnc21	none (no result: USP17 inh)
CCc1cc(C(=O)N2Cc3nccn3CC2c2ccccc2)on1 (configuration not stated)	none (no result: USP17 inh)
O=C(Cc1nnc(NC(=O)Nc2ccc3c(c2)OCO3)s1)NCc1ccccc1	USP10 inh 34, USP8 block 48
COc1cc2c(=O)n(CCC(=O)NCC3CCCO3)c(=O)n(CC(=O)c3ccccc3)c2cc1OC (configuration not stated)	none
Cc1cc(=O)[nH]c2cc(-c3ccccc3)nn12	USP30 block 38
Cc1cnnn1-c1ccc(C(=O)Nc2cc(Cl)ccc2Cl)cc1	USP17 inh 68
Cc1cc2c3c([nH]c2cc1S(=O)(=O)N1CCCCC1C)CCCC3=O (configuration not stated)	USP17 inh 36.8
CC1=C[C@H]2N(c3ccc(C)cc31)[C@H](C(=O)c1cccs1)[C@@H](C(=O)c1ccc(F)cc1)[C@]21C(=O)Nc2ccccc21	USP17 inh 59.4, USP8 block 77.6
COc1ccc(N(C)S(=O)(=O)c2cccc(C(=O)OCC(=O)N(Cc3ccccc3)C(C)C)c2)cc1	USP30 block 30
CN1CCn2c(-c3cccnc3)cnc2C12CCN(Cc1ccccc1)CC2	none
COc1c([C@H](CC(C)C)OC(C)=O)ccc2c1C(=O)OCc1cc(C)cc(O)c1O2	none
CC(C)OCCCNc1nnc(-c2nc(C3CC3)no2)c2ccccc12	none
Cc1cc(C)nc(Nc2cc(C)nc(C3CCCN(c4ncccn4)C3)n2)n1 (configuration not stated)	none
Cc1ncc(-c2ccccn2)c(-c2ccc(CNC(=O)Cc3sc(C)nc3C)cc2)n1	USP8 block 36.4
C[C@@H]1C(=O)CC[C@H]1C(=O)O	none
Cc1ccc(C)c(NC(=O)COc2ccc3oc4c(c3c2)CCCC4)c1	none
CC(C)Cc1nc2sc3c(NCc4ccccc4)ncnc3c2c2c1COC(C)(C)C2	USP30 block 64
CC(C)N1c2ccccc2CN(C(=O)c2ccccc2)CC1C (configuration not stated)	none
CCN1CCN(c2nc3c(c(Nc4ccccc4)n2)C(=O)CCC3)CC1	none
Cc1ccc(NC(=O)CSc2nnc(-c3cccnc3)o2)cc1F	none
CSc1ccc(/C=C/c2nc(-c3ccccc3O)n[nH]2)cc1	USP17 inh 46, USP8 block 64
O=C(NCc1ccc(CN2CCCC2)cc1)c1cc2ccccc2[nH]c1=O	USP17 inh 65
O=C1C(O)=C(c2ccc(O)cc2)C(=O)C(O)=C1c1ccccc1	USP30 block 33.1
Cc1nc2cc(-c3noc(-c4nn(C)c5ccccc45)n3)ccc2o1	USP30 block 42
Cc1cc(C)c(S(=O)(=O)NCc2nnnn2-c2ccccc2)c(C)c1	none
Cc1oc(CNS(=O)(=O)c2ccc3c(c2)CCCC3)nc1C(=O)N1CCCC1	none
O=C(Nc1cnn(-c2ncc(N3CCCC3)cn2)c1)C1CCCO1 (configuration not stated)	none
COc1ccc(C(=O)COC(=O)c2ccccc2NS(=O)(=O)c2ccc(O)c([N+](=O)[O-])c2)cc1	USP17 inh 74, USP10 inh 63, USP8 block 62, USP28 block 60, USP30 block 47
COCCOc1cccc(CN2[C@H](Cc3ccccc3F)C[C@@H]3NC(=O)CCCC[C@H]32)c1	none
O=S1(=O)CCN(CC2CCCO2)c2c(Oc3ccccc3)nc(F)c(Cl)c21 (configuration not stated)	USP17 inh 60.2, USP8 block 91.7
COc1ccc(-c2cc(C(=O)NCC(=O)O)no2)cc1	none
Cc1cccc(NC(=O)Nc2nnc(CC(=O)NCc3ccccc3)s2)c1	USP17 inh 73
CCc1ccc(NC(=O)COc2cccc(-n3cnnn3)c2)cc1	USP30 block 63
c1ccc(-c2cc(N3CCC4(CC3)OCCO4)nc(-c3ccncc3)n2)cc1	none (no result: USP17 inh)
CC1=C[C@H]2N(c3ccccc31)[C@H](C(=O)C(C)(C)C)[C@@H](C(=O)c1ccco1)[C@]21C(=O)Nc2ccccc21	none
Cc1nn(-c2ccc(Cl)cc2)c2[nH]c(=O)c(CNCc3ccc(F)cc3)cc12	USP8 block 76
COc1cc(-n2c(=O)c3ccccc3n(Cc3cccc(F)c3)c2=O)cc(OC)c1OC	USP30 block 35
Cc1ccc(C(=O)NCc2ccc(C(=O)Nc3cccc(C)c3)o2)cc1	USP17 inh 60, USP30 block 44
Cc1cc2oc(=O)cc(COC(=O)c3ccc4[nH]c(C)c(C)c4c3)c2cc1Cl	USP17 inh 46
CCn1cnc2c(-c3ccccc3)cn(CC(=O)NCc3ccc(F)cc3)c2c1=O	none
